Compound activity deposited in PubChem by National Center for Advancing Translational Sciences (NCATS).
HepG2 tox-1 – qHTS for Inhibitors of TGF-b: Cytotox Counterscreen. HepG2 CAGA-GFP viability, ATP luminescence, 18 h. Potency, µM (doses to about 46.1 µM), for the others: at the top dose activity change, negative = cytotoxicity, most hits filed as cytotoxic. actives 0.76% (n = 410,000)
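CellTiter-Glo luminescence gave cytotoxicity after 18 hours at 37 degrees C. The cells were HepG2 CAGA-GFP in 1% FBS DMEM, stimulated with 500 pg/mL TGF-beta after compound addition. %Activity was normalised to no-cell wells (complete cell-killing) and DMSO (no toxicity), and curves were fitted and classified.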
ATXN viability – Viability Counterscreen for Primary qHTS for Inhibitors of ATXN expression; S2 cells (HEK-293 line with an ATXN2-luciferase reporter) viability, CellTiter-Fluor protease fluorescence, 24 h; Potency, µM (titrated, usually from 56.7 µM), most hits filed as cytotoxic; actives 0.49% (n = 400,000); AID 651635, 2014; note: nearly all actives have a fitted effect of over 40% in size
ATXN2 expr inh – Primary qHTS for Inhibitors of ATXN expression | HEK-293 ATXN2-luciferase reporter, luminescence, 24 h | Potency, µM (doses to about 57 µM), inactives show at the highest dose activity change, negative = inhibition, actives largely listed as inhibitors | actives 0.72% (n = 360,000) | AID 1745845, 2022; note: % is set by controls: 0 for no effect and ±100 for the full control effect; nearly all actives have a fitted effect of over 55% in size
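ATXN2-luciferase reporter cells (luciferase flanked by upstream and downstream ATXN2 gene portions) were treated 24 h at 37 °C with compounds at up to 57 uM. SteadyGlo luminescence gave expression; GF-AFC fluorescence gave viability.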
TGFb inhibitor – qHTS for Inhibitors of TGF-b. HepG2 CAGA-GFP TGF-b/SMAD3 reporter, GFP fluorescence, 18 h; TGF-beta stimulated, 500 pg/mL final. Potency, µM (top dose mostly 46.1 µM), for inactives: at the highest dose activity, negative = inhibition, actives largely listed as inhibitors. actives 1.2% (n = 410,000). AID 588855, 2011; note: % is set by controls: 0 for no effect and ±100 for the full control effect; nearly all actives have a fitted effect of over 65% in size
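Inhibition of TGF-beta-driven CAGA-GFP reporter expression in HEPG2 cells is measured by cellular GFP fluorescence after 18 h stimulation with 500 pg/mL recombinant TGF-beta in 1% FBS medium at 37 degrees C.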
TGFb CAGA inh – qHTS for Inhibitors of TGF-b: Confirmation of Cherry Picks; Potency, µM (titrated, usually from 46.1 µM), without a hit: top-dose activity, negative = inhibition, actives largely listed as inhibitors; shares compounds with TGFb inhibitor; HepG2 CAGA-GFP TGF-b reporter, GFP fluorescence, 18 h; cells stimulated with TGF-beta, 500 pg/mL; actives 63% (n = 1,600); note: % is set by controls: 0 for no effect and ±100 for the full control effect; nearly all actives have a fitted effect of over 65% in size
HepG2 tox-2 – qHTS for Inhibitors of TGF-b: Cytotox Counterscreen for Cherry Picks. shares compounds with TGFb inhibitor. HepG2 CAGA-GFP viability, ATP luminescence, 18 h; cells stimulated with TGF-beta, 500 pg/mL. Potency, µM (doses to about 46.1 µM), inactives show at the top dose activity, negative = cytotoxicity, hits mostly inhibitors. actives 27% (n = 1,600); note: % is set by controls: 0 for no effect and ±100 for the full control effect; nearly all actives have a fitted effect of over 70% in size
CCL64 TGFb inh – qHTS for Inhibitors of TGF-b: CCL64 Cells Orthogonal Assay for Cherry Picks. shares compounds with TGFb inhibitor. CCL64 CAGA-GFP reporter, TGF-b stimulated, GFP fluorescence, 18 h. Potency, µM (highest dose often 46.1 µM), without a hit: at the top dose activity, negative = inhibition, most hits filed as inhibitors. actives 41% (n = 1,600). AID 720536, 2013; note: nearly all actives have a fitted effect of over 65% in size
COP TGFb inh – qHTS for Inhibitors of TGF-b: Hit Validation in HepG2 Cells using COP promoter | shares compounds with TGFb inhibitor | HepG2 COP-GFP TGF-b reporter, GFP fluorescence, 18 h; cells stimulated by added recombinant TGF-beta | Potency, µM (series often up to 46.1 µM), inactives show top-dose activity, negative = inhibition, actives largely listed as inhibitors | actives 3% (n = 1,600) | AID 720537, 2013; note: nearly all actives have a fitted effect of over 70% in size
Starred values were filed as active, the others as inactive; [ ] = remark or other dose. Sampled rows, rich in hits. Any-hit rate of the full collection: about 2.3%. Calls come from the whole dose curve; as a rule, active = well fitted curve in the direction sought with a large enough effect; inconclusive = small, poorly fitted or top-dose-only effect, or another doubt; inactive = no such curve, though single readings can be large; an effect the other way counts as inactive or inconclusive. Potency is the fitted concentration of half-maximal effect.

What do the screens show for `CNc1ccc2oc(C[C@H]3O[C@@]4(CC[C@H]3C)O[C@H]([C@H](C)C(=O)c3ccc[nH]3)[C@H](C)C[C@H]4C)nc2c1C(=O)O`?
HepG2 tox-1: 7.1µM*; ATXN viability: 7.1µM*; ATXN2 expr inh: 8.9µM*; TGFb inhibitor: 5µM*; TGFb CAGA inh: 2.1µM*; HepG2 tox-2: 1.5µM*; CCL64 TGFb inh: 1µM*; COP TGFb inh: 6.5µM*

How did c1ccc2c(CN3CCCCC3)c[nH]c2c1 do in these assays?
HepG2 tox-1: -29%; ATXN viability: inactive; ATXN2 expr inh: -10%; TGFb inhibitor: 0%

Results for CN[C@@H](C)Cc1ccccc1 ?
ATXN viability: inactive

Results for O=C(COc1ccc(Cl)cc1)N(c1ccc(Cl)cc1)C1CN2CCC1CC2 (stereo not drawn) ?
HepG2 tox-1: -97%; ATXN viability: inconclusive; ATXN2 expr inh: -26%; TGFb inhibitor: 14µM*

How did O=C(c1cn(Cc2ccccc2F)c2ncccc12)C(F)(F)F do in these assays?
HepG2 tox-1: -4%; ATXN viability: inactive; ATXN2 expr inh: -4%; TGFb inhibitor: inconclusive; TGFb CAGA inh: inconclusive; HepG2 tox-2: -8%; CCL64 TGFb inh: 0%; COP TGFb inh: -1%

How did C[C@H]1[C@@H](OS(=O)(=O)O)C[C@@H]2C[C@H]([C@@H](O)c3cc(=O)[nH]c(=O)[nH]3)NC3=NC[C@H]1N32 do in these assays?
HepG2 tox-1: -8%; ATXN viability: inactive; ATXN2 expr inh: 10µM*; TGFb inhibitor: 2.5µM*

Results for CC[C@@]1(O)C(=O)OCc2c1cc1n(c2=O)Cc2cc3c(N)cccc3nc2-1 ?
HepG2 tox-1: -5%; ATXN viability: inconclusive; ATXN2 expr inh: -10%; TGFb inhibitor: 0.56µM*; TGFb CAGA inh: 1.2µM*; HepG2 tox-2: 0.41µM*; CCL64 TGFb inh: -17%; COP TGFb inh: -1%

Results for N#Cc1cn(C2OC(CO)C(O)C2O)c2ncnc(N)c12 (stereo not drawn) ?
HepG2 tox-1: -36%; ATXN viability: inconclusive; ATXN2 expr inh: inconclusive; TGFb inhibitor: 0.1µM*; TGFb CAGA inh: 0.23µM*; HepG2 tox-2: 0.15µM*; CCL64 TGFb inh: 0.1µM*; COP TGFb inh: 12%

Results for CNc1cc(Cl)c2nonc2c1[N+](=O)[O-] ?
HepG2 tox-1: -137%; ATXN viability: 22µM*; ATXN2 expr inh: 28µM*; TGFb inhibitor: 5.6µM*; TGFb CAGA inh: 3.3µM*; HepG2 tox-2: 13µM*; CCL64 TGFb inh: 2.6µM*; COP TGFb inh: inconclusive

What do the screens show for `CCc1c(C(=O)C(N)=O)c2c(OCC(=O)O)cccc2n1Cc1ccccc1`?
ATXN2 expr inh: -2%

Results for C[C@@H]1CC2C3CC=C4C[C@@H](O)CC[C@]4(C)C3CC[C@]2(C)[C@H]1O (stereo partly drawn) ?
HepG2 tox-1: -5%; ATXN viability: inactive; ATXN2 expr inh: 8%; TGFb inhibitor: 0%

How did CCCCC(=O)Nc1c(C(=O)N2CCN(c3ccccc3F)CC2)oc2ccccc12 do in these assays?
HepG2 tox-1: -25%; TGFb inhibitor: inconclusive

Results for CC1CCC/C=C/C2CC(O)CC2C(O)/C=C/C(=O)O1 (stereo not drawn) ?
HepG2 tox-1: -39%; ATXN viability: inconclusive; ATXN2 expr inh: inconclusive; TGFb inhibitor: 0.11µM*; TGFb CAGA inh: 0.065µM*; HepG2 tox-2: inconclusive; CCL64 TGFb inh: inconclusive; COP TGFb inh: 67%

How did Cc1ccc(NC(=O)c2snnc2C)cc1Cl do in these assays?
HepG2 tox-1: -24%; ATXN viability: inactive; ATXN2 expr inh: 18%; TGFb inhibitor: 16%

What do the screens show for `COc1ccc(S(=O)(=O)NCCc2sc3nc(-c4ccc(C)cc4)nn3c2C)cc1F`?
HepG2 tox-1: 3%; TGFb inhibitor: inconclusive

Results for CCOC(=O)c1c(N)n(CCCOC(=O)c2ccco2)c2nc3ccccc3nc12 ?
HepG2 tox-1: 3.5µM*; ATXN viability: inactive; ATXN2 expr inh: inconclusive; TGFb inhibitor: 2.8µM*; TGFb CAGA inh: 4.1µM*; HepG2 tox-2: 5.2µM*; CCL64 TGFb inh: 23µM*; COP TGFb inh: 5.8µM*

What do the screens show for `C[C@]12CC[C@H]3[C@@H](CC[C@@]45O[C@H]4C(O)=C(C#N)C[C@]35C)[C@H]1CC[C@H]2O`?
ATXN viability: inactive; ATXN2 expr inh: -6%

Results for Cc1ccc(N2C(=O)NC(=O)/C(=C\c3ccoc3)C2=O)cc1 ?
HepG2 tox-1: -9%; ATXN viability: inactive; ATXN2 expr inh: 31%; TGFb inhibitor: 54%

What do the screens show for `CCn1c(O)c(C=Nc2ccc(S(N)(=O)=O)cc2)c(=O)n(CC)c1=S`?
HepG2 tox-1: -7%; ATXN viability: inactive; ATXN2 expr inh: -20%; TGFb inhibitor: -15%

Results for C[C@]12CCC3C(CC[C@H]4C[C@@H](O)CC[C@]34C)[C@H]1C=CC2=O (stereo partly drawn) ?
HepG2 tox-1: -7%; ATXN viability: inactive; ATXN2 expr inh: -26%; TGFb inhibitor: inconclusive
